Pf growth 96h = inhibits malaria parasite growth, 96 h; P. falciparum luciferase reporter growth, 96 h; Potency, µM (series often up to 28.7 µM), usual class: inhibitors; 320,000 tested, 6.9% active
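96 h incubation, 37 C, 5% CO2, of luciferase-reporter P. falciparum-infected RBCs (2% hematocrit, 0.05% parasitemia final) with test compounds; endpoint luminescence.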
Pf growth 48h = P. falciparum growth inhibition at 48 hours (one generation); Potency, µM (titrated, usually from 28.7 µM), usual class: inhibitors; 310,000 tested, 5.9% active; P. falciparum luciferase growth in erythrocytes, 48 h; AID 504832
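Luciferase-expressing parasites in RBCs, 2% Hct / 0.1% parasitemia final; RPMI 1640 + 0.5% Albumax; 37 C, 5% CO2, one generation; luminescence read-out, lower signal = inhibition.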
Shiga inhibitor = blocks Shiga toxin action in Vero cells; 290,000 tested, 9.2% active; inhibition, % at 38.7 µM; AID 2315; Vero cells, Shiga toxin protein synthesis inhibition reporter; in the data active = inhibition mostly above about 28%, no sharp cut-off; inactive = mostly below about 43%
Cycloheximide cs = counter-screen hit for Shiga toxin inhibitors, cycloheximide; max response, %; cell reporter, cycloheximide protein synthesis inhibition counterscreen; 300,000 tested, 12% active; in the data active = max response mostly above about 13%, no sharp cut-off; inactive = mostly below about 14%; note: read at 38.3 µM for the half of the compounds with a filed dose
Of the large screens only hits and unclear results are named; the others gave an inactive call. Most compounds without a hit are left out; they make up all but 21% or so of the library. Unless noted, calls come from the whole dose curve; as a rule, active = well fitted inhibition curve with a large enough effect; inconclusive = small, poorly fitted or top-dose-only effect, or another doubt; inactive = no such curve, though single readings can be large or run the other way.

CN(C)C(=O)CCCc1nc(-c2ccc(Cl)cc2)no1	Shiga inhibitor 155.7, Cycloheximide cs 38.3 (no result: Pf growth 96h)
O=C(COc1ccccc1F)Nc1cc(S(=O)(=O)Nc2cccc(Cl)c2)ccc1O	Pf growth 48h inconclusive (no result: Shiga inhibitor, Cycloheximide cs)
CCOC(=O)C1=C(CN2CCN(C(=O)OCC)CC2)NC(=O)NC1c1ccc2c(c1)OCO2 (stereo not drawn)	Pf growth 48h inconclusive
CC(C)NC(=O)Cn1cc(C(=O)C(=O)N2CCOCC2)c2ccccc21	none
Cc1ccc(-n2ncc(Cl)c2C(=O)NC2CC2)cc1	Shiga inhibitor 93.4, Cycloheximide cs 49.4
COCC(=O)Nc1nc(-c2ccccc2)c(C)s1	none (no result: Pf growth 96h)
Cc1ccc(-c2nn(Cc3ccccc3)cc2/C=C/C(=O)O)cc1C	none (no result: Pf growth 48h)
CC(CN1c2ccccc2Sc2ccccc21)N(C)C (stereo not drawn)	Pf growth 96h inconclusive, Pf growth 48h inconclusive
CCOC(=O)[C@H]1[C@H]2COc3ccccc3[C@@H]2N2C(=O)c3cc(C)ccc3NC(=O)[C@@]12C	Pf growth 96h 13.1µM, Pf growth 48h inconclusive (no result: Shiga inhibitor, Cycloheximide cs)
N#C/C(=C/c1ccccc1[N+](=O)[O-])c1nnc2n1CCCCC2	none
Cc1c(C(=O)NCc2cccs2)oc2ccc(Br)cc12	Cycloheximide cs 29.9 (no result: Pf growth 96h)
Cc1ccc(NC(=O)c2c3c(nc4ccccc24)CCC3)cc1	Pf growth 48h inconclusive
O=c1c2cccnc2[nH]c(=S)n1CCCN1CCN(c2ccc(F)cc2)CC1	none (no result: Pf growth 96h)
COC(=O)Cc1ccc(NC(=S)NCC(C)C)cc1	Cycloheximide cs 16.2
COc1cccc(OC)c1C(=O)Nc1cccc(C(C)=O)c1	none
COc1ccc(OC(=O)c2cccnc2)cc1	none (no result: Pf growth 96h, Pf growth 48h)
COc1ccc(C(=O)NC2CCCc3c2cnn3-c2cccc(C)c2C)o1 (stereo not drawn)	Pf growth 48h inconclusive
CCNc1nc(-c2ccc(OC(F)F)cc2)c(C)s1	Shiga inhibitor 124.0, Cycloheximide cs 40.8
COc1cccc(/C=N/NC(=O)COc2cccc3cccnc23)c1O	Pf growth 48h inconclusive, Shiga inhibitor 32
O=C(CSCC(=O)N1CCCCC1)Nc1nc(-c2cccs2)cs1	Cycloheximide cs 19.6 (no result: Pf growth 48h)
COc1ccc(CNC(=O)COC(=O)C2CCN(S(=O)(=O)c3ccccc3C(F)(F)F)CC2)cc1	none
Oc1ccccc1CNCCCNCc1ccccc1O	Pf growth 48h 8.3µM
C/C(=N/NC(=O)c1ccoc1C)c1cccc(NC(=O)C(F)(F)F)c1	Shiga inhibitor 104.5, Cycloheximide cs 59.4
CN(CCOc1ccc(-c2ccn(S(=O)(=O)c3ccc(Cl)cc3)n2)cc1)c1ccccn1	Pf growth 96h 10µM, Pf growth 48h 10µM
CCOC(=O)c1[nH]c2c(c1-c1ccccc1)C(=O)CC(c1ccc(OCC)cc1)C2 (stereo not drawn)	Pf growth 96h 10µM
CCOC(=O)Cc1nc2ccccc2o1	Pf growth 96h 3.3µM, Cycloheximide cs 15
CCCC(=O)Nc1ccc2oc(-c3ccncc3)nc2c1	Pf growth 96h inconclusive, Shiga inhibitor 68.0, Cycloheximide cs 19.9
O=C(Nc1nccs1)c1cnccn1	none
COc1ccccc1NC(=O)c1ccc(S(=O)(=O)N2CCCC(C)C2)cc1 (stereo not drawn)	none
O=C(CCn1c(=S)oc2ccccc21)N1CCCCC1	Pf growth 96h inconclusive, Pf growth 48h inconclusive, Cycloheximide cs 25.7
Cc1ccc(OC(=O)c2oc3ccc(F)cc3c2C)c(C)c1	Cycloheximide cs 34.6
COc1ccc(NS(=O)(=O)c2ccc(C)c(NC(=O)c3ccc(C)c(S(=O)(=O)N4CCOCC4)c3)c2)cc1	Pf growth 96h 14.7µM, Pf growth 48h inconclusive
O=C(CCNC(=O)c1ccc([N+](=O)[O-])cc1)Nc1cccc(S(=O)(=O)N2CCCCCC2)c1	none (no result: Shiga inhibitor, Cycloheximide cs)
CCOC(=O)N1CCN(CCC(=O)Nc2ccc(F)c(F)c2)CC1	Pf growth 96h 14.7µM, Pf growth 48h inconclusive
COc1cc(CN2CCC(C(=O)NCCC(C)C)CC2)ccc1OCc1ccccc1	Shiga inhibitor 101, Cycloheximide cs 25
COc1cc2c(cc1OC)C(COc1ccc([N+](=O)[O-])cc1)N(C(C)=O)CC2 (stereo not drawn)	Pf growth 48h inconclusive
Cc1cc(=O)oc2cc(OCC(=O)N3CC(=O)Nc4ccccc43)c(Cl)cc12	Pf growth 96h inconclusive, Pf growth 48h 13.1µM (no result: Shiga inhibitor, Cycloheximide cs)
O=C1CCN(C(=O)CCCn2c(=O)oc3ccccc32)CC1	none
CC(C)n1c(SCC(=O)N2CCN(C)CC2)nc2c1c(=O)n(C)c(=O)n2C	none

Assay outcomes deposited in PubChem BioAssay by National Center for Advancing Translational Sciences (NCATS).
